Source: PubChem BioAssay (Tox21)
Inconclusive results are not listed. Values without a mark were called inactive. Activity calls are given as the source filed them. Calls come from the whole dose curve; as a rule, active = well fitted activation curve with a large enough effect in the signal ratio in the repeat runs, with a control signal flat (not every such curve was filed as active); inconclusive = weak or mixed curves, or effect the other way; inactive = no such curve, though single readings can be large or run the other way; the % refers to the signal ratio.

Biological target: Androgen receptor (Homo sapiens) (UniProt P10275)
Sequence (P10275 whole entry, looked up): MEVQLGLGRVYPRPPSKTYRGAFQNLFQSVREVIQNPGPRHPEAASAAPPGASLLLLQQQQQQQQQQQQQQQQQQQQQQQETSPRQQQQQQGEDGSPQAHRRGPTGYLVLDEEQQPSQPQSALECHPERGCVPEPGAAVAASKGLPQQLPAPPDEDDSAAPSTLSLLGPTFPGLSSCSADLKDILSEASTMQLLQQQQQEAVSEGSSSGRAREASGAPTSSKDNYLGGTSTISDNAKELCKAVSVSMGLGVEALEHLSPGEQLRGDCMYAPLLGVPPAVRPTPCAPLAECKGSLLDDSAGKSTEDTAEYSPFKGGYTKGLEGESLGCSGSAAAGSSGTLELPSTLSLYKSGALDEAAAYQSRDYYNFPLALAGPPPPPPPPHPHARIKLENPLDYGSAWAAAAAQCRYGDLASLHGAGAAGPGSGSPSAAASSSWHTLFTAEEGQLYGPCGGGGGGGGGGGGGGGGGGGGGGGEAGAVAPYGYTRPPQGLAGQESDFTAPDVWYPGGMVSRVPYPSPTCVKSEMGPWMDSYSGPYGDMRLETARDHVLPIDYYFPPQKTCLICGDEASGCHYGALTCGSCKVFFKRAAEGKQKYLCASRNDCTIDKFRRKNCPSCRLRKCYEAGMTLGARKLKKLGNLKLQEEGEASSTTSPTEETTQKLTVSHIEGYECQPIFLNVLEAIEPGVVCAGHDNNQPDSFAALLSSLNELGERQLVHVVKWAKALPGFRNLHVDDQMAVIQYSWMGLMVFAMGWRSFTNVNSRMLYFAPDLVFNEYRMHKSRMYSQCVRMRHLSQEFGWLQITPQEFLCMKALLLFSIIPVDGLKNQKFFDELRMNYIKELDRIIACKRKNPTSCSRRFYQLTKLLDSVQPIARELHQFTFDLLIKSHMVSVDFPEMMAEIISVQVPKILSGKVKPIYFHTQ
Experiment: qHTS assay to identify small molecule agonists of the androgen receptor (AR) signaling pathway (AID 743036)
Conditions: HEK293 AR-UAS-bla GripTite, beta-lactamase FRET ratio, 16 h; series mostly up to 62.4 µM
Excerpt: U.S. Tox21 Program National Center for Advancing Translational Sciences [NCATS] NIH Chemical Genomics Center [NCGC] U.S. Environmental Protection Agency [EPA] National Institutes of Environmental Health Sciences [NIEHS] National Toxicology Program [NTP] U.S. Food and Drug Administration [FDA] Tox21 Assay Overview: Androgen receptor (AR), a nuclear hormone receptor, plays a critical role in AR-dependent prostate cancer and other androgen related diseases. Endocrine disrupting chemicals (EDCs) and their interactions with steroid hormone receptors like AR may cause disruption of normal endocrine function as well as interfere with metabolic homeostasis, reproduction, developmental and behavioral functions. To identify the compounds that activate AR signaling, GeneBLAzer AR-UAS-bla-GripTite cell line (Invitrogen, Carlsbad, CA, USA) containing a beta-lactamase reporter gene under the control of an Upstream Activator Sequence (UAS) stably integrated into HEK293 cells was used to screen the Tox21 10K compound library.
Tox21 Assay Protocol Summary: AR-bla cells were dispensed at 2,000 cells/6 uL/well of assay medium into black wall/clear-bottom 1536-well plates using a Multidrop Combi (ThermoFisher Scientific, Waltham, MA) dispenser. After the assay plates were incubated at 37C and 5% CO2 for 4 h, 23 nL of compounds dissolved in DMSO, positive controls or DMSO only was transferred to the assay plate by a Pintool station (Kalypsys, San Diego, CA). The plates were incubated at 37C and 5% CO2 for 16 h. Then 1 uL of LiveBLAzerTM B/G FRET substrate was added using a Bioraptr Flying Reagent Dispenser (FRD) workstation (Beckman Coulter, Indianapolis, IN, USA). The plates were incubated at room temperature for 2 h, and fluorescence intensity was measured by an Envision plate reader (PerkinElmer, Shelton, CT).
% is set by controls: 0 for no effect and ±100 for the full control effect.

Structure (SMILES)	outcome	activation
Cc1ccc2cccnc2c1	inactive	
CC/C=C\CCOC(=O)c1ccccc1	inactive	
O=C1c2ccccc2C(=O)N1CO	inactive	
C=CCN1CCc2nc(N)sc2CC1	inactive	
CC12CCCC=C1C(=O)OC2=O (stereo unspecified)	inactive	
C/C(Cl)=C/CCl	inactive	
COC(C)(C)CC(C)=O	inactive	
Nc1cc(S(=O)(=O)O)ccc1O	inactive	
COc1cc(OC)cc(OC)c1	inactive	
CCCCCCCCC1CO1 (stereo unspecified)	inactive	
CCOC(=O)[C@H](CCc1ccccc1)N[C@H]1CS[C@H](c2cccs2)CN(CC(=O)O)C1=O	inactive	
C[C@@H](CN1CC(=O)NC(=O)C1)N1CC(=O)NC(=O)C1	inactive	
CC(O)C(CO)C(C)O (stereo unspecified)	inactive	
CCc1ncc(C)[nH]1	inactive	
O=C[C@@H](O)[C@H](O)[C@H](O)CO	inactive	
CC(C)(C)NCC(O)COc1cccc2c1CCC(=O)N2 (stereo unspecified)	inactive	

Structure (SMILES)	outcome	activation
Cc1ccc(N)nc1	inactive	
CCCC(=O)C(CC)Sc1ccoc1C (stereo unspecified)	inactive	
N#Cc1ccccc1C#N	inactive	
NNC(=O)OCc1ccccc1	inactive	
CC(=O)OC1CCC(C(C)(C)C)CC1 (stereo unspecified)	inactive	
CC1(C)C(=O)C(C)(C)C1=O	inactive	
Cc1ccc(O)c(C(=O)c2ccccc2)c1	inactive	
COCc1nnc(-c2ccc[n+]([O-])c2)n1-c1c(Cl)c(Cl)cc2[nH]c(=O)c(=O)[nH]c12	inactive	
CSC(=O)c1cccc2nnsc12	inactive	
C/C(=N\O)c1ccc(OCC(=O)N2CCCCC2)cc1	inactive	
CC(CN1CC(=O)NC(=O)C1)N1CC(=O)NC(=O)C1 (stereo unspecified)	inactive	
N[C@H]1C(O)O[C@H](CO)[C@@H](O)[C@@H]1O (stereo partly specified)	inactive	
CC(C)OC(=O)C(C(=O)OC(C)C)=C1SC=CS1	inactive	
CC(C)CC(O)Cc1ccccc1 (stereo unspecified)	inactive	
CCCCCCCCCCCCCCCCN(C)C		-6% [at 6.9 µM]
